# Measurements as given in PubChem BioAssay.
# Activity calls are given as the source filed them.
# Columns and labels:
# Albumin (Bos taurus) = Albumin (Bos taurus) (UniProt P02769); assay: compounds binding labelled BSA control protein – biochemical, small-molecule microarray, Alexa647 label, 635/667 nm fluorescence, artefact control for SMM control protein annotation, profiling panel (AID 1118); conditions: BSA-A647 binding, fluorescence 635 nm, higher = more signal;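 note: score merges 667 nm emission intensity and signal-to-noise per printed compound spot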
# [1] = probe aXIP binding to arrayed compounds – biochemical, NeuroSMM set, 635/667 nm fluorescence, primary screen (AID 1119); conditions: small-molecule microarray, higher = more signal, called active from +8 up or from −8 down;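 note: probe is the protein aXip251-270 applied at 1 µg/mL to compound-printed slides; binding of probe to printed compounds measured as 667 nm fluorescence plus signal to noise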
# [2] = probe aNOTCH3 binding on compound microarray – biochemical, small-molecule microarray, 635/667 nm fluorescence, primary screen (AID 1120); conditions: higher = more signal;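 note: probe is a biotin-tagged antibody raised against NOTCH3 rather than NOTCH3 protein; score merges spot fluorescence near 667 nm with spot signal to noise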
# [3] = probe aNOTCH2 binding on compound microarray – biochemical, small-molecule microarray, 635/667 nm fluorescence, primary screen (AID 1121); conditions: higher = more signal;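 note: score merges feature fluorescence read at 667 nm with its signal to noise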
# [4] = biological target: Carbonic anhydrase 2 (Homo sapiens) (UniProt P00918); assay: compounds binding carbonic anhydrase 2 – biochemical, small-molecule microarray, Alexa647-labelled CAII, profiling panel (AID 1122); conditions: CAII-A647 binding fluorescence, higher = more signal
# [5] = COS7 lysate on small-molecule microarray, probe aHis, 635 nm (AID 1123); conditions: COS7 cell lysate, fluorescence, higher = more signal;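 note: z-score combines 667nm fluorescence intensity with signal-to-noise per printed compound spot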
# [6] = probe aLAP1 signal on lysate-treated microarray – cell lysate, small-molecule microarray, COS7 lysate, primary screen (AID 1124); conditions: probe aLAP1, fluorescence, higher = more signal;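 note: lysate comes from COS7 cells expressing LAP1 and is applied at 0.3 µg/mL; score merges spot fluorescence near 667 nm with signal-to-noise over triplicate slides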
# Sam68 (KHDRBS1) = assay: compounds binding KHDRBS1 protein – biochemical, small-molecule microarray, 635 nm fluorescence, primary screen (AID 1125); conditions: higher = more signal;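 note: score merges 667 nm channel intensity with signal to noise over triplicate slides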
# [7] = test system: Chordin-like protein 2 (CHRDL2); assay: compounds binding chordin-like 2 – biochemical, small-molecule microarray, 635 nm fluorescence, primary screen (AID 1126); conditions: fluorescence 635 nm, higher = more signal;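 note: printed compound slides probed with Chrdl2 protein at 4 µg/mL for 1 h at 4 C; score merges 667 nm emission intensity with signal to noise over three replicate slides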
# [8] = biological target: Concanavalin-A (Canavalia ensiformis) (UniProt P02866); assay: compounds binding concanavalin A lectin – biochemical, small-molecule microarray, Alexa647 label, 635 nm, artefact control for SMM control protein annotation, primary screen (AID 1127); conditions: ConA-A647 binding fluorescence, higher = more signal;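 note: z combines 667 nm emission intensity with signal-to-noise across three replicate slides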
# Sequence of Concanavalin-A (Canavalia ensiformis) (P02866 whole entry, looked up): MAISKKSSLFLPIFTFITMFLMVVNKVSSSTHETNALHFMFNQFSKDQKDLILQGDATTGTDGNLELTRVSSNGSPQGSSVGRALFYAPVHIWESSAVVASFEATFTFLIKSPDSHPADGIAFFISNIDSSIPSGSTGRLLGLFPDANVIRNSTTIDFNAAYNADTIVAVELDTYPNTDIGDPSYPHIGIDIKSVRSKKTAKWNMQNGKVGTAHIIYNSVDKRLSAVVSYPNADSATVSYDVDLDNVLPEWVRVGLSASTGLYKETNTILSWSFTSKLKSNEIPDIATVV
# Sequence of Albumin (Bos taurus) (P02769 whole entry, looked up): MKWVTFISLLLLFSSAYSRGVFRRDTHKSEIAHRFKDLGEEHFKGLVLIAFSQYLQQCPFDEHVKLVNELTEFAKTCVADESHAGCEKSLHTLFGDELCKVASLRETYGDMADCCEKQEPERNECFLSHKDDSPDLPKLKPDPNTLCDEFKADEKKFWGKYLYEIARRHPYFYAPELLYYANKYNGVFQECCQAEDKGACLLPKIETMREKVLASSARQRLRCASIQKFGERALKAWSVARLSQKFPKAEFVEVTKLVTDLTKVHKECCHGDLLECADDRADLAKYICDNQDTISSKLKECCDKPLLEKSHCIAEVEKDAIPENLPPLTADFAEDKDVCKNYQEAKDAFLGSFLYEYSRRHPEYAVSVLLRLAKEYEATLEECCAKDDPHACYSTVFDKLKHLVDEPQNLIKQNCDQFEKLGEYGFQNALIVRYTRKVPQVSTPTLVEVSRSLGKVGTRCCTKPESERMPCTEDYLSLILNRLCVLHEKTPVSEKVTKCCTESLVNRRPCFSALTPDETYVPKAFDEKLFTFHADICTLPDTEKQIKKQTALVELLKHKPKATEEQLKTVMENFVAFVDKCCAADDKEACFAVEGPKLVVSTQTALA
SMILES,composite z-score (Albumin (Bos taurus)),composite Z-score [1],composite z-score [2],composite z-score [3],composite z-score [4],composite z-score [5],composite z-score [6],composite z-score (Sam68 (KHDRBS1)),composite z-score [7],composite z-score [8]
C=C(C(=O)CC[C@H](OC(=O)c1cccnc1)c1ccccc1OCCO)C(C)C,-0.609,-0.507 (inactive),0.143,-0.129,0.543,1.28,0.86,0.912,1.39,0.49
CC(C)(C)OC(=O)CC[C@@]1(C(=O)N2CCOCC2)N=C(c2ccc(OCCCO)cc2)O[C@@H]1c1ccccc1N=[N+]=[N-],0.899,0.817 (inactive),0.336,-0.0463,0.74,3.35,1.51,1.3,-0.16,1.14
COCCOC(=O)N1C(=O)[C@@]2(c3ccccc31)[C@H](C(=O)N1CCCCCCC1)[C@H]1C(=O)O[C@H](c3ccccc3)[C@H](c3ccccc3)N1[C@@H]2c1ccccc1OCCO,0.911,3.89 (inactive),1.5,0.699,0.838,3.32,1.19,1.29,1.32,1.2
C=CC[C@]1(C(=O)NCCN2CCOCC2)N=C(c2ccc(OCCCO)cc2)O[C@H]1c1ccccc1N=[N+]=[N-],0.927,0.581 (inactive),0.0303,-0.0359,0.691,1.55,0.811,1.24,0.663,0.563
COc1ccc(C(=O)Nc2cccc(CN3C(=O)[C@@]4(O[C@@H](CCn5cc([C@H](O)c6ccccc6)nn5)[C@H]([Si](C)(C)c5ccc(OC)cc5)[C@H]4C)c4ccccc43)c2)cc1,-0.455,0.257 (inactive),0.123,-0.053,0.113,1.16,0.0494,0.459,0.078,0.791
O=C1C2C=CC(C(O)c3ccc(Br)cc3)N(n3cnnc3)C2C(=O)N1Cc1ccccc1 (stereo not given),0.807,-1.02 (inactive),-0.0443,-0.0004,0.259,1.57,0.448,1.29,-0.064,1.07
Cc1ccc(C(C)CC(O)C2C=CC3C(=O)NC(=O)C3N2Nc2ccccn2)o1 (stereo not given),-0.5,0.598 (inactive),0.237,-0.106,0.887,0.305,0.149,0.259,0.676,-0.336
CCOC(=O)C[C@H]1[C@H](OC(=O)c2cc3ccccc3oc2=O)[C@@H](NC(=O)c2ccc3ccccc3c2)c2cc(OCCCO)ccc2N1C(=O)c1ccccc1,0.342,0.465 (inactive),0.0745,-0.123,0.571,0.224,0.334,1.29,0.234,0.275
Cc1ccc(S[C@]2(C(=O)NCC(F)(F)F)CC(=O)N(C3Cc4ccccc4C3)[C@@H]2c2ccc(CO)cc2I)cc1,0.0944,0.325 (inactive),-0.207,-0.156,0.629,0.403,-0.245,-0.292,-1.18,-1.71
C=CCC(OC(C)=O)[C@@H]1[C@@H](N(Cc2cc3ccccc3o2)C(=O)c2ccc(C)cc2)c2cc(OCCCO)ccc2N1C(=O)c1ccc(-c2ccccc2)cc1 (stereo not given in full),-0.0944,0.0882 (inactive),0.102,-0.18,0.0677,0.263,-0.161,0.318,0.073,-0.0198
COCCOC(=O)N1C(=O)[C@@]2(c3cc(C#Cc4ccc(OC)cc4)ccc31)[C@H](c1ccc(O)cc1)N1[C@H](c3ccccc3)[C@H](c3ccccc3)OC(=O)[C@H]1[C@@H]2C(=O)N1CCN(c2ncccn2)CC1,0.303,-0.321 (inactive),0.0486,-0.0956,0.395,1.48,0.406,1.2,-0.126,0.657
Cc1ccc(N2C(=O)c3ccccc3[C@@H](C(=O)NC(C)C)[C@@H]2c2ccc(CO)cc2)nc1,-0.106,-0.0969 (inactive),-0.272,-0.152,0.743,0.971,0.618,-0.721,-0.0432,-0.0441
O=C(NCc1ccccc1)[C@@H]1c2ccccc2C(=O)N(Cc2cc(F)cc(C(F)(F)F)c2)[C@H]1c1ccc(CO)cc1,0.491,0.318 (inactive),-0.0477,-0.124,0.589,1.67,0.662,1.27,0.161,0.769
